Assay outcomes deposited in PubChem by SRMLSC.
Most compounds without a hit are left out; they make up all but 6.8% or so of the library.
A340 absorber – compounds absorbing at 340 nm; compound absorbance at 340 nm, fold over control; fold change at 10 µM; 65,000 tested, under 10 active; AID 708;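 active = at 10 µM dose, initial 340 nm absorbance at least 2 fold that of control wells; inactive = change under 2 fold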;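 also: initial absorbance extrapolated from kinetic A340 decline of NADH oxidation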
DPM-DC inhibit – S. pneumoniae DPM-DC inhibition. purified DPM-DC, PK/LDH coupled NADH fluorescence. calls only at 10 µM. 65,000 tested, 0.49% active;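 active = the 320 compounds with the highest percent inhibition in the single-dose primary screen, excluding strongly autofluorescent ones, cut at about 32% in these data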;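 also: kinetic rate of NADH fluorescence loss reporting ADP formed by the decarboxylase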
Fluor 339 460 – intrinsic fluorescence of library compounds, ex339/em460 – biochemical, MLSMR library, data from DPM-DC assay, artefact control, profiling panel; compound autofluorescence, ex339/em460 nm, NADH buffer; active compounds read high; 1 = no-compound wells, NADH background; fluorescence fold increase at 10 µM; 65,000 tested, 5.5% active;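 active = at 10 µM, mean starting fluorescence two-fold or more over control wells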;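 also: signal is the first read of a kinetic run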
PMK inhibit – inhibitors of Streptococcus pneumoniae phosphomevalonate kinase. inhibition, % at 10 µM. 65,000 tested, 0.49% active. purified PMK, PK/LDH-coupled NADH absorbance 340 nm;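 active = top-ranked compounds by inhibition in the single 10 µM screen, taking a fixed number of the strongest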
NADH coupling – inhibitors of enzymes used to reach an NAD/NADH endpoint | coupled PK/LDH NADH assays, four targets | IC50, µM (series often up to 10 µM) | 65,000 tested, 0.02% active;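 active = single-dose screening hits from any of four coupled enzyme assays that gave an IC50 when retested across doses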;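 also: the DPM-DC format reads NADH fluorescence rather than 340 nm absorbance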
MK inhibit – inhibitors of Streptococcus pneumoniae mevalonate kinase; AID 555; 65,000 tested, 0.48% active; inhibition, % at 10 µM; purified MK, PK/LDH-coupled NADH absorbance 340 nm;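 active = ranked among the strongest by inhibition in the single 10 µM screen, a fixed top-ranked set picked for dose follow-up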
Numbers stand for hits.

For CCCCn1c(C)nc2c(=O)n(C)c(=O)[nH]c21 the results were A340 absorber inactive, DPM-DC inhibit inactive, Fluor 339 460 inactive, PMK inhibit inactive, NADH coupling inactive and MK inhibit inactive.
For Cc1cccc(CS(=O)(=O)Cc2ccc(C(=O)NCc3ccco3)o2)c1 the results were A340 absorber inactive, DPM-DC inhibit inactive, Fluor 339 460 inactive, PMK inhibit inactive, NADH coupling inactive and MK inhibit inactive.
Screening COC(=O)c1c(NC(=O)c2ccco2)sc(C(=O)Nc2ccc(F)cc2)c1C returned A340 absorber inactive, Fluor 339 460 3.89, PMK inhibit inactive, NADH coupling inactive and MK inhibit inactive.
CN(C(=O)c1cccnc1)c1nnc(-c2ccccn2)s1 was read as A340 absorber inactive, DPM-DC inhibit inactive, Fluor 339 460 2.2, PMK inhibit inactive, NADH coupling inactive and MK inhibit inactive.
`N#Cc1nc(-c2ccccc2Cl)oc1NCC1CCCO1` (centres undefined) gave A340 absorber inactive, DPM-DC inhibit inactive, Fluor 339 460 inactive, PMK inhibit inactive, NADH coupling inactive and MK inhibit inactive.
CC(C)CNS(=O)(=O)c1ccccc1C(=O)N1CCCCC1 was read as A340 absorber inactive, DPM-DC inhibit inactive, Fluor 339 460 inactive, PMK inhibit inactive, NADH coupling inactive and MK inhibit inactive.
For COc1cc2c(C#N)c(N3CCc4ccccc4C3)nc(N)c2c(N)n1 the results were A340 absorber inactive, Fluor 339 460 2.17, PMK inhibit inactive, NADH coupling inactive and MK inhibit inactive.
`O=C(NC1=NCCS1)c1nc(-c2ccccc2)n(-c2ccccc2)n1` gave A340 absorber inactive, DPM-DC inhibit inactive, Fluor 339 460 inactive, PMK inhibit inactive, NADH coupling inactive and MK inhibit inactive.
`O=C(O)CCN1C(=O)c2ccc(NC(=O)c3cccs3)cc2C1=O` gave A340 absorber inactive, Fluor 339 460 3.56, PMK inhibit inactive, NADH coupling inactive and MK inhibit inactive.
For CCOC(=O)c1cnn2c(C)cc(-c3ccccc3)nc12 the results were A340 absorber inactive, Fluor 339 460 3.71, PMK inhibit inactive, NADH coupling inactive and MK inhibit inactive.
Screening COC(=O)Cc1c(C)c2ccc(OC(=O)c3ccco3)cc2oc1=O returned A340 absorber inactive, Fluor 339 460 2.1, PMK inhibit inactive, NADH coupling inactive and MK inhibit inactive.
Screening CCOC(=O)Cc1c(C)c2c(C)[nH]nc2oc1=O returned A340 absorber inactive, DPM-DC inhibit inactive, Fluor 339 460 inactive, PMK inhibit inactive, NADH coupling inactive and MK inhibit inactive.
Cc1ccc(CNC(=O)c2cc3c(=O)n4ccccc4nc3n(Cc3ccco3)c2=N)cc1 was read as A340 absorber inactive, Fluor 339 460 2.3, PMK inhibit inactive, NADH coupling inactive and MK inhibit inactive.
For O=C(c1cccn2c(=O)c3cc(Cl)ccc3nc12)N1CCOCC1 the results were A340 absorber inactive, Fluor 339 460 3.34, PMK inhibit inactive, NADH coupling inactive and MK inhibit inactive.
Screening CCOc1ccc(N2CCn3c2nc2c3c(=O)n(CCc3ccccc3)c(=O)n2C)cc1 returned A340 absorber inactive, DPM-DC inhibit inactive, Fluor 339 460 inactive, PMK inhibit inactive, NADH coupling inactive and MK inhibit inactive.
Screening CCCCc1c(C)c2ccc(OC)c(/C(C)=N\O)c2oc1=O returned A340 absorber inactive, DPM-DC inhibit inactive, Fluor 339 460 2.48, PMK inhibit inactive and NADH coupling inactive.
`C=CCN1CCN(C(c2cc(OC)ccc2OC)c2nnnn2CC2CCCO2)CC1` (centres undefined) gave A340 absorber inactive, DPM-DC inhibit inactive, Fluor 339 460 inactive, PMK inhibit inactive, NADH coupling inactive and MK inhibit inactive.
For N=C1C(c2nc3ccccc3c(=O)[nH]2)=C(O)CN1CCO the results were A340 absorber inactive, DPM-DC inhibit inactive, Fluor 339 460 inactive, PMK inhibit inactive, NADH coupling inactive and MK inhibit inactive.
Screening C=CCn1c(=O)c2ccccc2n2c(SCC(=O)NCc3cccs3)nnc12 returned A340 absorber inactive, DPM-DC inhibit inactive, Fluor 339 460 inactive, PMK inhibit inactive, NADH coupling inactive and MK inhibit inactive.
For Cc1cc(=O)oc2cc(OCCSCCN3CCOCC3)ccc12 the results were A340 absorber inactive, DPM-DC inhibit inactive, Fluor 339 460 inactive, PMK inhibit inactive, NADH coupling inactive and MK inhibit inactive.
For COc1ccc2[nH]c(=O)c(CN(CCCN(C)C)C(=O)Nc3ccccc3)cc2c1 the results were A340 absorber inactive, DPM-DC inhibit inactive, Fluor 339 460 2.7, PMK inhibit inactive, NADH coupling inactive and MK inhibit inactive.
For CCCCc1cc(=O)oc2cc(C)cc(OC(C)C(=O)O)c12 (centres undefined) the results were A340 absorber inactive, Fluor 339 460 3, PMK inhibit inactive, NADH coupling inactive and MK inhibit inactive.
For COc1ccc(CN2CCN(c3cc(C)nc4c5c(C)cc(C)nc5nn34)CC2)cc1F the results were A340 absorber inactive, Fluor 339 460 3.9, PMK inhibit inactive, NADH coupling inactive and MK inhibit inactive.
`Cc1nn(-c2ccc(F)cc2F)c2c1-c1nc(N3CCCC3)ncc1CC2` gave A340 absorber inactive, Fluor 339 460 5.11, PMK inhibit inactive, NADH coupling inactive and MK inhibit inactive.
`COC(=O)c1c(NC(=O)c2ccc(C)o2)sc2c1CCCCC2` gave A340 absorber inactive, Fluor 339 460 3.7, PMK inhibit inactive, NADH coupling inactive and MK inhibit inactive.
For CCC(=O)Oc1ccc2c(C)c(Cl)c(=O)oc2c1 the results were A340 absorber inactive, Fluor 339 460 2.2, PMK inhibit inactive, NADH coupling inactive and MK inhibit inactive.
For COC(=O)CC1Oc2ccccc2N(Cc2ccccc2)C1=O (centres undefined) the results were A340 absorber inactive, DPM-DC inhibit inactive, Fluor 339 460 inactive, PMK inhibit inactive, NADH coupling inactive and MK inhibit inactive.
CCOC(=O)N1CCN(Cc2nc(N)nc(Nc3ccc(Oc4ccccc4)cc3)n2)CC1 was read as A340 absorber inactive, DPM-DC inhibit inactive, Fluor 339 460 inactive, PMK inhibit inactive, NADH coupling inactive and MK inhibit inactive.
`c1csc(C2C3=C(Nc4ncnn42)c2ccccc2OC3)c1` (centres undefined) gave A340 absorber inactive, DPM-DC inhibit inactive, Fluor 339 460 2.3, PMK inhibit inactive, NADH coupling inactive and MK inhibit inactive.
For Cc1c(C)c2cc(Cl)c(O)c(CN3CCCCC3)c2oc1=O the results were A340 absorber inactive, Fluor 339 460 2.48, PMK inhibit inactive, NADH coupling inactive and MK inhibit inactive.
Screening CC1(C)Cc2ccccc2-c2nnc(SCC(=O)N3CCN(c4ccccc4)CC3)n21 returned A340 absorber inactive, DPM-DC inhibit inactive, Fluor 339 460 inactive, PMK inhibit inactive, NADH coupling inactive and MK inhibit inactive.
`CN(C(=O)c1cccc(C#N)c1)c1nnc(-c2ccccn2)s1` gave A340 absorber inactive, DPM-DC inhibit inactive, Fluor 339 460 2.11, PMK inhibit inactive, NADH coupling inactive and MK inhibit inactive.
